In experiment [1] the test system is RAW-Dual. Nature of the experiment: NF-kB SEAP reporter activity, fold change vs agonist alone; cytotoxicity flag (confluency mask): not cytotoxic; higher = enhanced NF-kB activity. The method in brief:
(§1)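 After 50 nL of library stock was delivered by pin tool to RAW-Dual macrophages (50,000 cells/well, DMEM, 384-well plates), a PRR agonist was added 1 h later and the plates were kept at 37 °C, 5% CO2. Twenty hours later, IRF was read from supernatant by QuantiLuc luminescence and NF-κB by QuantiBlue absorbance at 620 nm. Reporter activity is stated as fold change over agonist-alone wells. Wells with IncuCyte confluency under 70% of agonist controls in both mask sets were counted as cytotoxic.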

Experiment [2] concerns RAW-Dual. The experiment is described as follows: NF-kB SEAP reporter activity, fold change vs agonist alone; higher = enhanced NF-kB activity. The note with it: library stock concentration (final ~1000-fold dilution): 10 mM. Summed up: as §1
In experiment [3] the test system is RAW-Dual. Nature of the experiment: NF-kB SEAP reporter activity, fold change vs agonist alone; cytotoxicity flag (confluency mask): cytotoxic (confluency <70% of control); higher = enhanced NF-kB activity. The method in brief: as §1
Where [4] appears, read: agonist: ODN 1826 (TLR9) 0.5 ug/mL.
The mark [5] stands for this setting: agonist: Pam2CSK4 (TLR2/6) 0.1 ug/mL.
The mark [6] stands for this setting: agonist: Pam3CSK4 (TLR2/1) 0.1 ug/mL.
Where [7] appears, read: cytotoxicity flag (confluency mask): not cytotoxic, agonist: Imiquimod (TLR7) […].
[8] abbreviates: cytotoxicity flag (confluency mask): not cytotoxic, agonist: MPLA (TLR4) […].
Where [9] appears, read: cytotoxicity flag (confluency mask): cytotoxic (confluency <70% of control), agonist: Imiquimod (TLR7) […].
Where [10] appears, read: cytotoxicity flag (confluency mask): cytotoxic (confluency <70% of control), agonist: MPLA (TLR4) […].

SMILES strings stand for the structures. Over roughly 2,900 compounds, “NF-kB SEAP reporter activity, fold change vs agonist alone” has its median near 0.99; the highest 2% begin near 2.6. Many of the other results were omitted from the sample, so the highest values are more common in it than they were.

Regarding `CCCCN(Cc1ccc(C(=O)NO)cc1)C(=O)Nc1ccccc1` (library stock concentration (final ~1000-fold dilution): 10 mM), the “NF-kB SEAP reporter activity” value worked out at 6.63 in the experiment on RAW-Dual [1] (agonist: LPS (TLR4) 0.1 ug/mL), 2.5 in the experiment on RAW-Dual [1] (setting [4]), 1.18 with RAW-Dual [1] (setting [5]) and 1.73 in the experiment on RAW-Dual [1] (setting [6]).
Take `CCCCN(Cc1ccc(C(=O)NO)cc1)C(=O)Nc1ccccc1`: the “NF-kB SEAP reporter activity” value in the experiment on RAW-Dual [2] (setting [7]) came to 1.52; with RAW-Dual [2] (setting [8]), 2.9.
The matching figures for `COc1cc(C(=O)N(CCCc2ccccc2)Cc2ccc(CC(=O)O)cc2)cc(OC)c1C`: 1.1 and 1.11.
Consider `CC(C)CNc1ccnc(NCc2csc(-c3ccccc3)n2)n1.Cl` (library stock concentration (final ~1000-fold dilution): 10 mM), for which the “NF-kB SEAP reporter activity” value is 1.62 in the experiment with RAW-Dual [3] (agonist: LPS (TLR4) 0.1 ug/mL), 0.221 in the experiment with RAW-Dual [3] (setting [4]), 0.625 in the experiment with RAW-Dual [3] (setting [5]) and 0.446 in the experiment on RAW-Dual [3] (setting [6]).
With `CC(C)CNc1ccnc(NCc2csc(-c3ccccc3)n2)n1.Cl`, the “NF-kB SEAP reporter activity” value with RAW-Dual [2] (setting [9]) is 1.85; in the experiment with RAW-Dual [2] (setting [10]), 1.47.
In the case of `Nc1ccn(C2OC(CO)C(O)C2(F)F)c(=O)n1` (stereo not given), the “NF-kB SEAP reporter activity” value was found to be 2.14 with RAW-Dual [2] (setting [9]) and 1.35 with RAW-Dual [2] (setting [10]).
Consider `Nc1ccn(C2OC(CO)C(O)C2(F)F)c(=O)n1` (stereo not given) (library stock concentration (final ~1000-fold dilution): 10 mM), for which the “NF-kB SEAP reporter activity” value with RAW-Dual [3] (agonist: LPS (TLR4) 0.1 ug/mL) was determined as 0.91; with RAW-Dual [3] (setting [4]), 1.88; in the experiment with RAW-Dual [3] (setting [5]) it was 1.18; with RAW-Dual [3] (setting [6]) it was 1.05.
Consider `CCCCCCOC(=O)c1cc(O)c(=O)c2c(O)c(O)c(OC)cc2c1`, for which the “NF-kB SEAP reporter activity” value came out at 1.2 in the experiment with RAW-Dual [2] (setting [7]) and 0.857 in the experiment with RAW-Dual [2] (setting [8]).
Turning to `CCCCCCOC(=O)c1cc(O)c(=O)c2c(O)c(O)c(OC)cc2c1` (library stock concentration (final ~1000-fold dilution): 10 mM), the “NF-kB SEAP reporter activity” value came to 0.614 with RAW-Dual [1] (agonist: LPS (TLR4) 0.1 ug/mL), 0.459 in the experiment on RAW-Dual [1] (setting [4]), 0.599 in the experiment with RAW-Dual [1] (setting [5]) and 0.895 in the experiment on RAW-Dual [1] (setting [6]).
The corresponding values for `NC(=O)c1cccc2nc(-c3ccc(C4CCCN4)cc3F)[nH]c12` (stereo not given) (library stock concentration (final ~1000-fold dilution): 10 mM) are 0.553, 0.198, 1.03 and 1.
`NC(=O)c1cccc2nc(-c3ccc(C4CCCN4)cc3F)[nH]c12` (stereo not given): the “NF-kB SEAP reporter activity” value in the experiment with RAW-Dual [2] (setting [7]) amounted to 1.14; in the experiment with RAW-Dual [2] (setting [8]), 0.748.
For `COC(=O)CC(O)(CCCC(C)(C)O)C(=O)OC1C(OC)=CC23CCCN2CCc2cc4c(cc2C13)OCO4` (stereo not given), the “NF-kB SEAP reporter activity” value in the experiment on RAW-Dual [2] (setting [9]) is 0.141; with RAW-Dual [2] (setting [10]), 0.255.
Turning to `COC(=O)CC(O)(CCCC(C)(C)O)C(=O)OC1C(OC)=CC23CCCN2CCc2cc4c(cc2C13)OCO4` (stereo not given) (library stock concentration (final ~1000-fold dilution): 10 mM), the “NF-kB SEAP reporter activity” value in the experiment on RAW-Dual [3] (agonist: LPS (TLR4) 0.1 ug/mL) worked out at 0.397; with RAW-Dual [3] (setting [4]), 0.169; in the experiment on RAW-Dual [3] (setting [5]) it was 0.0771; with RAW-Dual [3] (setting [6]), 0.133.
Regarding `Cc1ccc(C(=O)N(CCCN)C(c2oc3cc(Cl)ccc3c(=O)c2Cc2ccccc2)C(C)C)cc1.Cl` (stereo not given) (library stock concentration (final ~1000-fold dilution): 10 mM), the “NF-kB SEAP reporter activity” value with RAW-Dual [1] (agonist: LPS (TLR4) 0.1 ug/mL) came to 0.189; with RAW-Dual [1] (setting [4]) it was 0.953; in the experiment on RAW-Dual [1] (setting [5]), 0.344; with RAW-Dual [1] (setting [6]), 0.73.
`Cc1ccc(C(=O)N(CCCN)C(c2oc3cc(Cl)ccc3c(=O)c2Cc2ccccc2)C(C)C)cc1.Cl` (stereo not given): the figures for the “NF-kB SEAP reporter activity” value in the experiment on RAW-Dual [2] (setting [7]) and with RAW-Dual [2] (setting [8]) were 0.905 and 1.03, respectively.
The matching figures for `Oc1cc(CNC(=S)/C=C/c2cc(O)c(O)c(Br)c2)cc(O)c1O`: 1.78 and 2.29.
Consider `Oc1cc(CNC(=S)/C=C/c2cc(O)c(O)c(Br)c2)cc(O)c1O` (library stock concentration (final ~1000-fold dilution): 10 mM), for which the “NF-kB SEAP reporter activity” value was determined as 3.51 with RAW-Dual [1] (agonist: LPS (TLR4) 0.1 ug/mL), 2.77 with RAW-Dual [1] (setting [4]), 1.67 with RAW-Dual [1] (setting [5]) and 0.821 in the experiment on RAW-Dual [1] (setting [6]).
